The results in this text go back to PubChem BioAssay AID1259415 (National Center for Advancing Translational Sciences (NCATS), 2018).

Out of some 410,000 compounds screened, about 18,000 (4.4%) were called active. Another 7% or so got no clear call; they are omitted. Shown is part of a subset that was picked to be rich in actives. Unmarked numbers belong to inactive results. Cut-off read from the data, not from the text of the source: active = activity change below about -60%; inconclusive = no clear call, values can overlap the other calls; inactive = above about -39%.
% is set by controls: 0 for no effect and ±100 for the full control effect.

This assay in a line: qHTS Assay for inhibitors of the human cytomegalovirus (HCMV). Particulars: HFF cells, HCMV-luciferase reporter, 72 h; at 57.5 µM; hits give low values. Summed up:
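Steps: HFFs plated, 16 h 37C; compounds added; HCMV-luciferase added to MOI 1 PFU/cell; 72 h 37C; OneGlo reagent, 5 min room temperature; luminescence read, normalized to controls.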
For orientation: In qHTS, concentration-response curves come from the screen itself.
`CCCn1c2ccccc2c2cnn(CC(=O)N(CC)c3cc(C)ccc3C)c(=O)c21`: the activity change, negative = inhibition was -37.8%.

Turning to `CCOCCCNC(=O)c1c(NC(=O)Cc2coc3c(C)c(C)ccc23)sc2c1CCC2`, the activity change, negative = inhibition was -19.7%. As to `Brc1ccc2c(c1)NC(c1cccnc1)=NC(c1ccccc1)=N2`, the activity change, negative = inhibition was 21.9%.

As for `Cn1c(=O)n(C)c2cc(S(=O)(=O)Nc3ccc(F)cc3)ccc21`, the activity change, negative = inhibition was 41.5%. For the compound `CC1CN(CCCOc2ccccc2-c2ccccc2)CC(C)O1` (configuration not stated), the activity change, negative = inhibition was 58.1%.

For `COc1ccc2[nH]c3c(c2c1)CCN(C(=O)CCC1CCCC1)C3c1ccc(F)cc1` (configuration not stated), the activity change, negative = inhibition is -81.8% (active). As to `Cc1ccc(-c2cn3cc(C)ccc3n2)cc1`, the activity change, negative = inhibition is -91.4% (active). Under `Cc1ccc(C(=O)Nc2ccc(OCc3cc(=O)n4c(C)csc4n3)cc2)cc1` stands 13.5%. Under `COc1ccccc1C(=O)Oc1ccc(N2C(=O)CCC2=O)cc1` stands -9.72%; under `Cn1cnc(S(=O)(=O)Nc2ccc3c(c2)OCCO3)c1`, 30.3%; under `Cc1ccc([C@H]2C[C@H](O)[C@@H](n3cc(COC(=O)c4ccccc4)nn3)CN2CC2CCCCC2)cc1`, -100% (active). With `COc1ccc(-c2nc(Cn3c(=O)cc(C)c4c(C)nn(-c5ccccc5)c43)c(C)o2)c(OC)c1`, the activity change, negative = inhibition is -2.37%. The result for `CN(C)S(=O)(=O)c1ccc(C(=O)NCC(C)(C)N2CCOCC2)cc1` reads -39.4%; that for `CCc1ccccc1NC(=O)c1ccc(F)c(S(=O)(=O)NC2CCCCCC2)c1`, 27%; that for `NS(=O)(=O)c1ccc(CCNc2nc(C(F)(F)F)nc3ccccc23)cc1`, -68.6% (active). Under `Cc1ccc(C(=O)Nc2nc(-c3ccccc3)ns2)cc1` stands 27%; under `CCOC(=O)c1cc2c(=O)[nH]c(C(Cl)(Cl)Cl)nc2o1`, -14.4%. On to `Cc1nn(C)c(C)c1CN(C(=O)CCc1nnc(Cc2c[nH]c3ccccc23)o1)C(C)C`, for which the activity change, negative = inhibition was 9.02%. On to `CC(C)(C)c1ccc(C(CC(=O)O)NS(=O)(=O)Cc2ccccc2)cc1` (configuration not stated), for which the activity change, negative = inhibition was 30.5%. Under `CCN1CCN(c2cc3nc(C)n(Cc4ccccc4)c(=O)c3cc2NC(=O)c2ccccc2F)CC1` stands -85.2% (active); under `CC1CCc2sc(C(=O)N/N=C/C3CCCCC3)cc2C1` (configuration not stated), 13.4%. Under `O=C(NCC(c1ccco1)S(=O)(=O)c1cccs1)c1ccc(F)cc1` (configuration not stated) stands 0%; under `Cc1cc(NS(=O)(=O)c2ccc(NC(=O)c3ccccc3C)cc2)nc(C)n1`, -5.8%.

Consider `N#Cc1ccc(C2=CC(=O)C[C@H](c3ccc(Cl)cc3)C2)cc1`, for which the activity change, negative = inhibition was 10.5%.

Turning to `O=C(c1cccc(-n2cccc2)c1)N1CCN(S(=O)(=O)c2ccc(F)cc2)CC1`, the activity change, negative = inhibition was -6.27%. The result for `COc1ccc(-n2nc3c(c2NC(=O)Cc2cccc(C)c2)CS(=O)C3)cc1` (configuration not stated) reads 0.139%. Under `O=S1(=O)c2c(cccc2N2CCCC2)O[C@H](COCc2ccccc2)CN1C1CC1` stands -34%; under `Cc1ccc(C(CNC(=O)Nc2ccccc2)N2CCN(C)CC2)cc1` (configuration not stated), -29.6%. For the compound `CC(C)S(=O)(=O)c1csc(NC(=O)Nc2ccc(Cl)cc2)c1Cl`, the activity change, negative = inhibition was -93.2% (active). The result for `CCn1cc(C(=O)NCc2ccccc2)c(=O)c2cc(S(=O)(=O)N3CCCCC3)ccc21` reads 1.38%; that for `COc1ccc(C(=O)CSc2c(C(C)C)cnc3c2c(=O)n(C)c(=O)n3C)cc1`, 8.98%; that for `COc1cccc(-n2ccn(CC(=O)NCc3ccc(C)cc3)c(=O)c2=O)c1`, -17.1%. On to `C/C(=N\NC(=O)C1(C)CC1(Br)Br)c1ccc(C)cc1C` (configuration not stated), for which the activity change, negative = inhibition was 2.84%. Turning to `COc1ccc(C(CNC(=O)c2cc(S(=O)(=O)Nc3cccc(C)c3)ccc2C)N2CCCC2)cc1` (configuration not stated), the activity change, negative = inhibition is -30.6%.

Turning to `CCN(CC(=O)Nc1c(F)cccc1F)C(=O)c1cnc(C)cn1`, the activity change, negative = inhibition was -12.6%. Under `CCc1nnc(SCc2c(F)cccc2Cl)c2cc3sccc3n12` stands -67.2% (active); under `COc1ccccc1N1CCN(C(=O)c2ccc(Cl)c(S(=O)(=O)N3CCCC3)c2)CC1`, -64.9% (active). Consider `CCOc1cccc(NC(=O)CSc2ncc(-c3ccc(Cl)cc3)[nH]2)c1`, for which the activity change, negative = inhibition was -2.16%. On to `CC(NC(=O)CN(C)S(=O)(=O)c1ccc(F)cc1)C1CC2CCC1C2` (configuration not stated), for which the activity change, negative = inhibition was 5.39%.

As for `COc1cc2c(cc1NC(=O)CN1CCN(S(=O)(=O)c3ccc(F)cc3)CC1)oc1ccccc12`, the activity change, negative = inhibition was 63.3%.

With `O=C(O)c1ccc(CSc2nc3cccnc3n2Cc2cccc(F)c2)cc1`, the activity change, negative = inhibition is 40.5%. Under `COc1ccc(CN2CCNC(=O)C2CC(=O)NCc2cn[nH]c2-c2ccccc2)c(F)c1` (configuration not stated) stands -65.5% (active); under `CCn1c(=O)c(=O)n(CC)c2cc(N3CCCCC3)c(NC(=O)c3cccc(F)c3)cc21`, -12.9%; under `CCOC(=O)N1CCc2c(sc3c2c(=O)n(Cc2ccccc2)c(=O)n3CC(=O)Nc2cccc(C)c2)C1`, -9.95%. Consider `Cc1ccc(NC(=O)CSc2nnc3[nH]c(=O)cc(C)n23)cc1Cl`, for which the activity change, negative = inhibition was -38.5%. The result for `COc1ccc(NC(=O)CCCN2C(=O)CCn3nc(-c4cn(C)c5ccccc45)cc32)cc1OC` reads -28.9%; that for `CCCn1nnnc1NCc1ccc(OC)cc1`, -30.2%.

As to `O=C(NC(=S)NC1CCSC1=O)c1ccccc1F` (configuration not stated), the activity change, negative = inhibition was -2.85%. The result for `CC[n+]1cc(C)ccc1/C=C/c1ccc(N(C)C)cc1` reads -99.4% (active). Under `CCOc1cc(N2CCOCC2)c(OCC)cc1NC(=O)C1=NN(c2cccc(C)c2)C(=O)CC1` stands -25.4%. Under `Cc1ccc(Oc2c(C(F)(F)F)oc3c(CN4CCCCC4)c(O)ccc3c2=O)cc1` stands 13.5%; under `O=C(Cn1cc(C(=O)c2cccs2)c2ccccc21)NCc1cccs1`, -5.26%; under `CCCN(C(=O)Cn1cc(S(=O)(=O)N2CCN(c3ccccc3F)CC2)c2ccccc2c1=O)c1cccc(C)c1`, -13.9%. As to `CCOC(=O)[C@]12CCCC=C1N(CCC1=CCCCC1)C(=O)[C@H](CC(=O)NCCCCc1ccccc1)C2`, the activity change, negative = inhibition is -18.4%.

Consider `Cc1nn(CC(=O)O)c(=O)c2cc3cc(F)ccc3n12`, for which the activity change, negative = inhibition is 31%. The result for `CC(C)CCOc1ccc(C(=O)C[N+]2(C)CCOCC2)cc1` reads -4.43%; that for `Cc1ccc(/C=N/NC(=S)NC2CCCCC2)o1`, -8.71%. `C/C(=N\NC(=S)NC1CCCCC1)c1ccc(C)o1`: the activity change, negative = inhibition was -90.6% (active). `Cc1cccc(N(Cc2ccccc2)C(=O)c2ccccc2F)c1`: the activity change, negative = inhibition is 1.73%.

As to `CCCC(=O)n1nc(NCc2ccc(OC)cc2)nc1NCc1ccc(OC)cc1`, the activity change, negative = inhibition was -26.6%. As to `CCC(=O)Nc1nc2ccccc2n1Cc1ccccc1C`, the activity change, negative = inhibition was -81.6% (active). The result for `O=c1cc(COc2cccc(C(F)(F)F)c2)nc2sc3c(n12)CCCC3` reads -0.855%; that for `CC(=NNC(=O)c1ccncc1)c1ccc(Cl)c(Cl)c1`, -31%; that for `COCCNC(=O)c1ccc2c(c1)N=C(C)c1cc(C)ccc1S2`, -83.7% (active). The result for `Cc1cccc(NC(=O)N2CCC(CN3CCc4ccccc4C3)CC2)c1C` reads 7.59%. Regarding `Cc1[nH]c2ccccc2c1C(c1ccccc1)c1cccs1` (configuration not stated), the activity change, negative = inhibition is -20.6%. The result for `COc1ccc(CCN2C(=O)c3oc4cc(C)cc(C)c4c(=O)c3C2c2ccccc2F)cc1OC` (configuration not stated) reads -2.86%; that for `COc1ccc(-c2c(C)c3ccc(O)c(CN4CCN(C)CC4)c3oc2=O)cc1OC`, 5.43%. Take `COc1cccc(NC(=O)c2ccc3nc(CCc4ccccc4)oc3c2)c1`: the activity change, negative = inhibition was 41.2%. The result for `Cc1ccc(C(CC(=O)O)Nc2nc(N3CCCCC3)nc(N3CCCCC3)n2)cc1` (configuration not stated) reads -10.1%; that for `COc1ccc(OC)c(NC(=O)CN2CCCN(Cc3cc(C)ccc3C)S2(=O)=O)c1`, 0%; that for `CCN(Cc1nc2ccccc2c(=O)[nH]1)Cc1cc(=O)oc2cc(C)c(C)cc12`, 17.8%. In the case of `Cc1cccc(NC(=O)c2ccc(COc3ccccc3[N+](=O)[O-])o2)n1`, the activity change, negative = inhibition was -4.62%. Take `COCC(C)N=CC1=C(O)CC(C)(C)CC1=O` (configuration not stated): the activity change, negative = inhibition is 36.9%.

`COc1ccc(OCC(=O)Nc2ccc(NC(=O)c3ccco3)c(C)c2)cc1`: the activity change, negative = inhibition is -98.9% (active). As to `N#Cc1cccc(NC(=O)COC(=O)c2ccccc2C(=O)c2ccc(Cl)c([N+](=O)[O-])c2)c1`, the activity change, negative = inhibition was -99.2% (active).

In the case of `CN1C(=O)/C(=C/C=C2\SCCN2C)OC1=S`, the activity change, negative = inhibition was 143%. Under `O=C(CSc1nc2ccccc2nc1Cc1ccccc1)N1CCCCC1` stands -18.6%.

With `Cc1cc(NC(=O)CN2C(=O)NC(CC(C)C)C2=O)no1` (configuration not stated), the activity change, negative = inhibition is 3.09%. On to `Cn1c(CCN2CCN(c3ccccn3)CC2)nc2cc(NS(=O)(=O)c3ccc(F)cc3)ccc21`, for which the activity change, negative = inhibition was -85.1% (active). The result for `O=S(=O)(Nc1ccc(-c2ccc(N3CCOCC3)nn2)cc1)c1cc(Cl)ccc1Cl` reads -19.8%; that for `Cc1nc2ccn(Cc3cccs3)c(=O)c2cc1C(=O)NCc1ccc(Cl)cc1`, 0.24%.
